About 1,100 (1.7%) of roughly 63,000 compounds were called active. This excerpt belongs to a sample that is enriched for actives. Entries with a potency or affinity are not part of this list. Unmarked numbers belong to inactive results.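 Rule for the calls: active = compounds whose percent cytotoxicity in the single-dose primary screen, scaled between solvent and toxic-drug controls, exceeds 50; inactive = the rest.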

The nature of this assay: viability loss of HPDE-C7K cells – cell-based, fluorescence, HTS, primary screen (AID 431).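 Note: 0% = DMSO solvent wells and 100% = doxorubicin-treated wells.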 To be noted: HPDE-C7K KRASV12 cells, Alamar Blue viability, 48 h; at 10 µM; stronger effect = higher value. A general note: The colour change of resazurin is a common sign of viable cells or microbes.
For `COc1cc(S(=O)(=O)N2CCN(c3ccccc3F)CC2)ccc1Cl`, the cytotoxicity is 24%.
Take `Clc1ccc(NC2=NCCC2)cc1Cl`: the cytotoxicity was -1.4%.
Then `OCCOCCN1CCN(C(c2ccccc2)c2ccc(Cl)cc2)CC1` (centres undefined), with 26.4%.
With `Cc1cc(NCCOCCO)n2ncc(-c3ccc(Cl)cc3)c2n1`, the cytotoxicity was 75.4% (active).
Regarding `CC(=O)Oc1c(S(=O)(=O)c2ccc(C)cc2)c(C)nn1-c1ccccc1`, the cytotoxicity is -4.8%.
Then `CSc1cccc(NC(=O)CSc2nc3ccccc3o2)c1`, with -18.9%.
On to `CCOC(=O)Nc1cc(=O)c2ccccc2o1`, for which the cytotoxicity is 38.2%.
As for `Cc1ccc(-n2c(N)c(-c3nc4ccccc4n3C)sc2=S)cc1`, the figure is 9.5%; as for `COc1cc2nc(-c3ccccc3)nc(N3CCCC3)c2cc1OC`, 27.3%.
Then `CCN(CC)c1ccc2cc(NC(=O)CCC(=O)O)c(=O)oc2c1`, with 15.5%.
Then `Cc1ccc(C)c(NC(=O)CN(C)S(=O)(=O)c2ccc(F)cc2)c1`, with -4.8%.
Consider `O=C(NC1CCCc2ccccc21)C1CCC(CNc2c(N3CCOCC3)c(=O)c2=O)CC1` (centres undefined), for which the cytotoxicity was -5%.
For `CCc1ccc(NC(=O)c2noc3c2CCCCC3)cc1`, the cytotoxicity is 3.4%.
For `O=C(Nc1cc(Cl)ccc1O)c1cc2n(n1)C(C(F)(F)F)CC(c1ccc3c(c1)OCO3)N2` (centres undefined), the cytotoxicity is -19.1%.
In the case of `CC1CC(C)CN(Cc2nc(N)nc(Nc3ccc4ccccc4c3)n2)C1` (centres undefined), the cytotoxicity was 58.4% (active).
Regarding `OCCN1CCN(c2ncnc3c2sc2nc(N4CCOCC4)c4c(c23)CCC4)CC1`, the cytotoxicity was 39.9%.
Then `O=C(Nc1ccc2c(c1)OCO2)c1ccc(Br)c(S(=O)(=O)N2CCCC2)c1`, with 14.5%.
As for `CCOc1ccc(-n2c(Cc3cc(=O)[nH]c(=O)[nH]3)nnc2SC(C)C)cc1`, the cytotoxicity is -20.5%.
Take `COc1cccc(OC)c1-c1nn2c(-c3ccccc3Cl)nnc2s1`: the cytotoxicity was 17.5%.
As for `CCOc1ccc(Cn2c(=O)oc3ccc(C)cc32)cc1OC`, the figure is -2.4%.
Then `Clc1ccc(-n2nnnc2Sc2ncnc3sccc23)cc1`, with -6.3%; and `COc1ccc(-c2nc(SCC(=O)NCc3ccco3)c(-c3ccccc3)[nH]2)cc1OC`, with -6.7%.
On to `CSc1nc(SCC(=O)NCc2ccco2)c2c3c(sc2n1)COC(C)(C)C3`, for which the cytotoxicity was 50.1% (active).
As for `COc1ccc(N=C2SC(C(=O)Nc3ccc4c(c3)OCO4)CC(=O)N2C)cc1` (centres undefined), the cytotoxicity is -25%.
Then `CCOC(=O)c1sc(NC(=O)c2ccco2)nc1-c1ccccc1`, with -7.2%; and `Cc1ccc(Cl)cc1N1CCN(S(=O)(=O)c2cccc(S(=O)(=O)N3CCCC3)c2)CC1`, with 0.2%.
As to `C=CCn1c(N)c(C(=O)OC(C)(C)C)c2nc3ccccc3nc21`, the cytotoxicity was 62.9% (active).
As for `N#C/C(=C\c1ccc(O)c(O)c1)S(=O)(=O)c1ccccc1`, the figure is 5.4%; as for `CSc1nnc(Cn2c(=O)sc3ccccc32)n1C`, 6.8%.
As for `Cc1cc(C)n2nc(-c3cccnc3)nc2n1`, the figure is 2.1%.
As for `C/C(Cl)=C/Cn1c(NCCN(C)C)nc2c1c(=O)n(C)c(=O)n2C`, the figure is 10.3%; as for `COC(=O)C1CCN(Cc2cc(=O)oc3cc(OC)ccc23)CC1`, -31.4%; as for `CCOC(=O)c1sc2nc(NC(=O)C(C)(C)C)sc2c1C`, 2.1%.
Turning to `CC(Oc1ccccc1)C(=O)N1CCCc2ccccc21` (centres undefined), the cytotoxicity is -9.7%.
Then `O=C1NC(c2ccncc2)Nc2ccccc21` (centres undefined), with -12.1%; and `COC(=O)Cn1c(CN2CCN(c3ccc(F)cc3)CC2)nc2c1c(=O)n(C)c(=O)n2C`, with 0.6%; and `COc1cccc(OCc2nc3ccccc3[nH]2)c1`, with 10.6%.
Then `Cc1nc2sc3c(c2c2nnc(SCC(=O)NCc4ccco4)n12)CCCC3`, with 5.1%; and `c1ccc(-c2nc(N3CCCCCC3)nc(-n3ccnc3)n2)cc1`, with -10.1%.
Take `O=C(c1cc2cc(Br)ccc2oc1=O)N1CCN(c2ccccn2)CC1`: the cytotoxicity is -8.8%.
Then `Cc1c(C#N)c2ccccc2n1CC(=O)NCCc1c[nH]c2ccccc12`, with -3.8%; and `CCCC(C(=O)NCc1ccco1)N(C(=O)CNS(=O)(=O)c1ccc(Cl)cc1)C1CCCC1` (centres undefined), with 2.5%.
For the compound `COc1ccc(/C=N/n2cc(-c3ccccc3)nc2N)cc1`, the cytotoxicity was 70.8% (active).
As for `Cn1c(=O)c2c(nc(NCCCN3CCOCC3)n2Cc2ccc(Cl)cc2)n(C)c1=O`, the figure is -3.3%.
Consider `COc1cccc(NC(=O)Cn2nnc(-c3ccccc3N)n2)c1`, for which the cytotoxicity was 6.3%.
Then `COc1ccc(S(=O)(=O)n2ccnc2)c2cccnc12`, with -6.2%; and `CCOc1ccc2nc(-c3ccccc3)[nH]c2c1`, with 57.3% (active).
Then `CCOc1ccc(-c2nc(N)ncc2-c2ccccc2)c(O)c1`, with 8.3%; and `CCNc1sc(C(=O)c2cccs2)c(N)c1-c1nc2ccccc2s1`, with 74.9% (active).
As for `N#CCc1nc(CSc2nc3ccccc3o2)cs1`, the cytotoxicity was -5.5%.
As for `O=C(CSc1nnc(-c2c[nH]c3ccccc23)o1)N(Cc1ccccc1)c1ccc(F)cc1`, the figure is 53.4% (active).
Then `Cc1csc(NC(=O)C(Cc2ccccc2)n2cccc2)n1` (centres undefined), with 15%; and `COCCCNc1nc2c(c(=O)[nH]c(=O)n2C)n1CCCc1ccccc1`, with -3.8%.
For `CC(=O)c1c(C)[nH]c(C(=O)OCC(=O)Nc2cc(C(F)(F)F)ccc2N2CCOCC2)c1C`, the cytotoxicity was 14.5%.
As for `COc1ccccc1-n1cnc2cc(NCc3ccco3)ccc21`, the figure is 66.4% (active); as for `CCOC(=O)c1c(C)oc2c1c(/C=N/c1ccccn1)c(O)c1ccccc12`, 4.3%; as for `Cc1cc(O)ccc1Nc1nc(-c2sc(N)nc2C)cs1`, 13%.
Then `COc1cccc(-c2nc(CS(=O)(=O)CC(=O)NCCC(C)C)c(C)o2)c1`, with 2.6%.
Then `Cc1cc(=O)oc2c(N)c(O)ccc12`, with -2.8%; and `COc1cc(C(C)=O)ccc1OC(=O)C(C)N1C(=O)c2ccccc2C1=O` (centres undefined), with -5.8%.
As to `O=c1[nH]c2cc3c(cc2cc1CN(CCc1ccccc1)Cc1nnnn1C1CCCC1)OCCO3`, the cytotoxicity was -11.1%.
In the case of `COC(=O)C1=C(C)n2nnnc2NC1c1ccc(Cl)cc1` (centres undefined), the cytotoxicity is 69.3% (active).
Turning to `N=c1n(CCN2CCOCC2)c2ccccc2n1CC(O)COc1ccccc1` (centres undefined), the cytotoxicity is -9.7%.
In the case of `O=C(Nc1ccc(N2CCN(c3ccc(O)cc3)CC2)cc1)Oc1ccccc1`, the cytotoxicity was 65.7% (active).
As for `COc1ccc(C(=O)CCN2CCCCCC2)cc1`, the figure is -7.8%.
Consider `COc1cccc(C(=O)CSc2nnc(CNc3nc(-c4ccccc4)cs3)n2C)c1`, for which the cytotoxicity was -0.3%.
As for `Fc1ccc(-c2ccc(-c3nn4c(-c5ccco5)nnc4s3)o2)cc1`, the figure is 83.7% (active); as for `CN(C)C=Nc1ncc2c([nH]c3ccccc32)c1C#N`, 19.8%.
Then `COc1ccc(CCNC(=O)C2CCN(C(=O)N(C)C)CC2)cc1OC`, with -12.4%; and `CC(=O)OC1CC2(C)C(=O)CCC2C2CCc3cc(O)ccc3C12` (centres undefined), with -12.1%.
As for `Cc1cc(Cl)ccc1OCc1nc(-c2ccc(O)cc2)n[nH]1`, the cytotoxicity is 86.2% (active).
As for `Cc1cc(C#N)c(C)n1-c1cc(C(F)(F)F)ccc1N1CCOCC1`, the figure is -11.9%; as for `CCOC(=O)c1[nH]c2ccc(C)cc2c1N=CN(CC)CC`, 4.8%; as for `Cc1cccc(C)c1NC(=O)CSc1nnc(-c2ccoc2C)n1C`, -5.8%.
As for `C=CCn1c(SCC(=O)Nc2ccc(C(=O)OCC)cc2)nnc1-c1cccs1`, the figure is -6.9%.
As for `Oc1ccccc1-c1cc(-c2ccccc2Cl)[nH]n1`, the figure is 15.9%.
Regarding `Cc1ccc(C2C3=C(CC(C)(C)CC3=O)NC3=C2C(=O)CC(C)(C)C3)o1`, the cytotoxicity was -0.9%.
As to `COCCSc1ccccc1C(=O)Nc1nnc(C)s1`, the cytotoxicity was -9%.
For the compound `Cc1c(C(=O)OCC2CCCO2)[nH]c2c1C(=O)CC(c1ccco1)C2` (centres undefined), the cytotoxicity is 53.3% (active).
With `CCCOc1c(OC)cccc1C1CC(=O)Nc2cc3c(cc21)OCCO3` (centres undefined), the cytotoxicity was 68.7% (active).
As for `COc1ccc(OC)c2c(N)c(C#N)c(C(F)(F)C(F)(F)F)nc12`, the figure is 2.9%.
Then `O=C1OCC2=C1C(c1ccc3c(c1)OCO3)Sc1ccccc1N2` (centres undefined), with -14.4%; and `COc1ccc(C(=O)N2CCOCC2)cc1Br`, with -1%; and `O=C(c1ccncc1)c1ccc(Br)cc1`, with 1.4%.
Then `O=C(CSC1=Nc2ccccc2C2=NC(CC(=O)NCc3ccco3)C(=O)N12)NCC1CCCO1` (centres undefined), with -7.9%; and `N#CC1=C(N)Oc2n[nH]c(-c3cccs3)c2C1c1ccsc1` (centres undefined), with -8.3%; and `COc1ccc(CNC(=O)C(C#N)c2nc3ccccc3nc2N2CCCC2)cc1` (centres undefined), with -9.7%.
As for `C=C(C)COc1ccc(-c2nc(N)nc(C)c2Oc2ccccc2OC)c(O)c1`, the cytotoxicity was 1.4%.
As for `O=C1c2ccccc2-c2onc3ccc(NCc4ccco4)c1c23`, the figure is 51.6% (active); as for `Nc1c(C(=O)NCCN2CCOCC2)c2nc3ccccc3nc2n1-c1ccc2c(c1)OCO2`, -10.7%; as for `CCOC(=O)CN(C(=O)CSc1nnc(-c2ccc(OC)c(OC)c2)o1)c1ccc(F)cc1`, -21.9%.
Consider `CC(C)n1nc(C(=O)Nc2nc3ccc(S(C)(=O)=O)cc3s2)c2ccccc2c1=O`, for which the cytotoxicity was 53.7% (active).
Then `Cn1cnnc1SCc1ccc(C#N)cc1`, with 2.3%; and `CCN(CC(=O)N1CCOCC1)S(=O)(=O)c1ccc(C)cc1`, with -7.2%; and `COc1ccc(C(N)=O)cc1NC(=O)CC(O)(C(F)(F)F)C(F)(F)F`, with -2%.
`O=C(COc1ccccc1Br)NCc1ccco1`: the cytotoxicity was -11.3%.
Turning to `Cc1sc(NC(=O)c2ccco2)c(C(c2cccnc2)N2CCN(c3ccc(F)cc3)CC2)c1C` (centres undefined), the cytotoxicity was 1.9%.
As to `O=C(NC1CCCC1)C1C2C=CC3(CN(Cc4cccs4)C(=O)C13)O2` (centres undefined), the cytotoxicity was 3.8%.
As for `COc1cccc(NC(=O)c2oc3ccccc3c2NC(=O)C(C)(C)C)c1`, the figure is 17.5%.
